Source: PubChem (several laboratories)
CYP2C19 inh – blockers of cytochrome P450 2C19 activity – biochemical, luminescence, ADME assay, primary screen. P33261. CYP2C19 Supersomes, luciferin-H EGE luminescence, 30 min. inhibition, % at 5 µM. 96,000 tested, 21% active. AID 778, 2007;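 active = CYP2C19 inhibition above a set limit at 5 µM in the primary screen, cut at about 50% in these data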;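 also: plate controls were negative control wells for no effect and 2.5 mM tranylcypromine positive control for full effect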
EphB4 antag – EphB4-ephrin-B2 interaction antagonists, primary screen, biochemical, TNYL-RAW peptide probe, fluorescence polarization | AID 720, 2007 | Ephrin type-B receptor 4 (Homo sapiens), P54760 | EphB4 LBD / TNYL-RAW-Alexa532 peptide | 97,000 tested, 0.15% active | inhibition, % at 7 µM;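 active = inhibition above the screen-wide mean inhibition plus 3 SD, cut at about 15% in these data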;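 also: 0% = DMSO wells and 100% = excess unlabeled TNYL-RAW peptide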
Target sequence (P54760 whole entry, looked up, the tested form may be a part): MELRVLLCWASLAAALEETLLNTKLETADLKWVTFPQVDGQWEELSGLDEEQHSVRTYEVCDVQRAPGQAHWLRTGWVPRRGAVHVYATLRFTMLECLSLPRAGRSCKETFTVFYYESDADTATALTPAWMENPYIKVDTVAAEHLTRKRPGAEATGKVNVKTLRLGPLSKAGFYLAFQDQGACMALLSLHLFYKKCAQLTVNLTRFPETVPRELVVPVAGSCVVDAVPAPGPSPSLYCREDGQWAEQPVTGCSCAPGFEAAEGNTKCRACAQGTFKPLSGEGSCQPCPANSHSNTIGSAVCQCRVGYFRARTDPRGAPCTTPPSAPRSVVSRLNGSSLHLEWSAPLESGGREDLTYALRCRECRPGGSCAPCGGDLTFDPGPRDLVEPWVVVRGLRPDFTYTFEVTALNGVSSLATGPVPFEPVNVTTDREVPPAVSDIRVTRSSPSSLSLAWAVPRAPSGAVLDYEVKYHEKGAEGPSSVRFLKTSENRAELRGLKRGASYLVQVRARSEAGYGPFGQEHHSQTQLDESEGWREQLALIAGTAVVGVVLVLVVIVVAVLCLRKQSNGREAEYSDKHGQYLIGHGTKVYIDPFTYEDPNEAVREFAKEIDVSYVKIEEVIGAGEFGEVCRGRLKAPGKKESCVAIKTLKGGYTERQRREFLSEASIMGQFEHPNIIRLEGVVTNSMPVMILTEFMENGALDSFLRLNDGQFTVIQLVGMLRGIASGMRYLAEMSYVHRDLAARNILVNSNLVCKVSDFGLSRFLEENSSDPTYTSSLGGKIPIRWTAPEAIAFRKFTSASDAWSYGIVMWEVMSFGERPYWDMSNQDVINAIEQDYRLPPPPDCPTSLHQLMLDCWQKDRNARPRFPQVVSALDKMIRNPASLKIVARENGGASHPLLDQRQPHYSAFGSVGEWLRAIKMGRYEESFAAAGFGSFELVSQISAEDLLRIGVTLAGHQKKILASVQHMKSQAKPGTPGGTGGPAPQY
CYP2C9 inh – blockers of cytochrome P450 2C9 activity – biochemical, luminescence, ADME assay, primary screen | P11712 | CYP2C9 Supersomes, luciferin-H conversion | inhibition, % at 5 µM | 96,000 tested, 20% active | AID 777, 2007;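 active = blocking of liver enzyme CYP2C9 beyond about 50% at 5 µM, limit read from the data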
CYP2C9 act – human CYP2C9 activators, primary screen, biochemical, luminescence; Cytochrome P450 2C9 (Homo sapiens), P11712; recombinant CYP2C9, luciferin-H conversion; active compounds read high; factor 1 = untreated enzyme, 0 = blocked; activation factor at 5 µM; 96,000 tested, 1.4% active; AID 1024, 2008;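 active = activation factor of 2 or more for CYP2C9 at a 5 µM dose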;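 also: 0 = sulfaphenazole-blocked wells and 1 = vehicle-only wells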
CYP2C19 act – human CYP2C19 activators, primary screen, biochemical, luminescence; recombinant CYP2C19, luciferin-H EGE luminescence; active compounds read high; 0 = fully inhibited enzyme, 1 = untreated enzyme; 96,000 tested, under 10 active; Cytochrome P450 2C19 (Homo sapiens), P33261; AID 1025, 2008; activation factor at 5 µM;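 active = activation factor of at least 2 at 5 µM in the primary screen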;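 also: 0 = wells with 2.5 mM tranylcypromine and 1 = vehicle-only wells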
* marks the source's active call; other numbers are inactive results; . = no result shown. Only some compounds are listed: those with a hit (about 27% of all), similar ones and a draw of the others.

SMILES	CYP2C19 inh	EphB4 antag	CYP2C9 inh	CYP2C9 act	CYP2C19 act
COc1ccc(OC)c(NS(=O)(=O)c2ccc3c(c2)n(C)c(=O)n3C)c1	78*	3	45	0.5	0.2
CCC(=O)Nc1ccc(S(=O)(=O)Nc2cccc(C)c2)cc1OC	71*	1	-60	1.6	0.3
CCC(=O)N(Cc1ccc(C)cc1)Cc1cc2cc3c(cc2[nH]c1=O)OCO3	9	0	31	0.7	0.9
COc1ccc(C(=O)Oc2cc(/C=N/NC(N)=S)ccc2OC)cc1	2	-7	1	1	1
CCCC(=O)Nc1ccccc1-c1nnn(CC(=O)Nc2ccc(OCC)cc2)n1	.	1	.	.	.
COc1ccc(NC(=O)CC2C(=O)N(c3cccc(OC)c3)C(=O)N2CCC(C)C)cc1 (stereo not drawn)	66*	-7	62*	0.4	0.3
O=C(CSc1ccccc1)Nc1ccncc1	90*	-6	85*	0.1	0.1
CC(C)c1nc2n[nH]c(N)c2c2c1CSC(C)(C)C2	-12	-8	18	0.8	1.1
CCS(=O)(=O)N1CCCC(C(=O)NCc2ccccc2Cl)C1 (stereo not drawn)	30	12	-16	1.2	0.7
Cc1ccc(NC(=O)c2c(Cl)n(C)c3ccccc23)cc1	26	6	-112	2.1*	0.7
CS(=O)(=O)N(CCc1ccccc1)CC(=O)N1CCCCC1	7	-9	-10	1.1	0.9
COCc1cc(C)nc2sc(C(=O)OC(C)C)c(N)c12	85*	0	72*	0.3	0.2
O=C(CCn1cccc1)NCc1ccc2c(c1)OCO2	26	-2	0	1	0.7
CCCc1nc2ccccc2[nH]1	2	3	-25	1.2	1
CC(C)NC(=O)c1cnc(Sc2ncc(C(F)(F)F)cc2Cl)n1C	25	-3	-109	2.1*	0.7
CC(CNC(=O)c1cncc(O)c1)NC(=O)c1cncc(O)c1 (stereo not drawn)	-4	-2	0	1	1
CCOC(=O)c1ccc(N2C(=O)CC(C3CCCO3)C2=O)cc1 (stereo not drawn)	-12	0	2	1	1.1
CN(Cc1ccccc1)S(=O)(=O)c1cccc2cccnc12	80*	0	-203	3*	0.2
Oc1ccc(CN2CCCCC2)c2cccnc12	.	-4	.	.	.
CCOC(=O)Cn1c(-c2cccnc2Cl)nc2cc(Cl)c(Cl)cc21	10	4	24	0.8	0.9
Cc1cc(N2CCN(C/C=C/c3ccccc3)CC2)n2ncnc2n1	21	.	52*	0.5	0.8
Cc1ccc(OCC(O)CN2C(=O)NC(C)(C)C2=O)cc1 (stereo not drawn)	.	-3	.	.	.
O=C(Nc1cccc(C(F)(F)F)c1)c1n[nH]c(Cn2cncn2)n1	10	-3	51*	0.5	0.9
CCOC(=O)c1sc2nc(N3CCCC3)c3c(c2c1N)CC(C)(C)OC3	4	-1	7	0.9	1
Cc1cccn2c(=O)c3cc(C(=O)N(C)C)n(C)c3nc12	-9	8	-4	1	1.1
SMILES	CYP2C19 inh	EphB4 antag	CYP2C9 inh	CYP2C9 act	CYP2C19 act
COc1ccc(NC(=O)NS(=O)(=O)c2ccc(C)cc2)c(OC)c1	27	-4	92*	0.1	0.7
Cc1ccc(S(=O)(=O)N/N=C\c2ccc(Cl)c([N+](=O)[O-])c2)cc1	87*	8	70*	0.3	0.1
CCOc1ccccc1-c1nc(-c2ccc(NC(=O)c3ccc(Br)o3)cc2)no1	77*	-3	-34	1.3	0.2
CC1(C)Cc2c(sc3nc(-c4cccs4)n(N)c(=O)c23)CO1	6	.	35	0.6	0.9
COc1ccc2cc(C(c3nnnn3C3CCCC3)N3CCc4ccccc4C3)c(=O)[nH]c2c1 (stereo not drawn)	26	3	48	0.5	0.7
O=C(Nc1cc(S(=O)(=O)N2CCOCC2)ccc1Cl)C(=O)c1c(-c2ccccc2)cc2ccccn12	45	2	70*	0.3	0.5
COC(=O)c1cc2sc(Cl)cc2n1CC(=O)Nc1cccc(SC)c1	44	-2	75*	0.3	0.6
CC1=CC(=C2N=C(c3ccccc3)OC2=O)C=C(C)O1	-1	12	-11	1.1	1
